# Records with an inconclusive call do not appear. A call without a number means that no potency is given here. Unmarked numbers belong to inactive results. Calls of active or inactive are those of the source. Calls come from the whole dose curve; as a rule, active = well fitted inhibition curve with a large enough effect; inconclusive = small, poorly fitted or top-dose-only effect; inactive = no such curve, though single readings can be large or run the other way.
# Experiments:
# [1] = test system: Zika virus NS2B-NS3 protease (unlinked complex); test: Primary screen GU Rhodamine qHTS for Zika virus inhibitors: Unlinked NS2B-NS3 protease assay (AID 1347159); conditions: Recombinant ZIKV NS2B-NS3 protease, Rhodamine110 substrate fluorescence; series mostly up to 107 µM; note: nearly all actives have a fitted effect of over 60% in size; note: potency is the fitted concentration of half-maximal effect
# How it was run: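 A qHTS format was used, with compound concentrations ranging up to 114 microM. Each compound was preincubated with 25 nM NS2B-NS3 protease, and the substrate was then added at 1.5 microM. Curves were fitted with a 4-parameter Hill model.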
# [2] = test system: Zika virus NS2B-NS3 protease (linked construct); test: Primary screen NINDS Rhodamine qHTS for Zika virus inhibitors (AID 1347160); conditions: purified NS2B-NS3 protease, Rhodamine110 substrate fluorescence; series mostly up to 57.1 µM; note: nearly all actives have a fitted effect of over 55% in size
# How it was run: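 Kinetic fluorescence (Ex 480 nm, Em 540 nm) over 15 min with 1.5 microM Rhodamine110 peptide and 25 nM linked protease.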
Compound,Potency [1],Potency [2],"activity change, negative = inhibition [1]","activity change, negative = inhibition [2]"
Cc1[nH]c2ccccc2c1CCNC(=O)c1cccs1,inactive,inactive,,
Fc1ccc(CN2CCC(Nc3ccc(C(F)(F)F)nn3)CC2)cc1F,inactive,inactive,,
COc1ccc2c(c1O[C@H]1CCNC1)CCC2,inactive,inactive,,
CNC(=O)COC(=O)N1CCC(CCc2ccc(Cl)cc2)CC1,inactive,inactive,,
CCCOc1ccc(CCc2nc3cc(-c4c(C)noc4C)ccc3n2CCN2CCOCC2)cc1,inactive,inactive,,
Nc1nc(O)c(C2=C3C(=Nc4ccccc43)C(=O)NCC2)[nH]1,inactive,inactive,,
C=CCCN1CCC2(CC1)CN(C(=O)c1c(F)cccc1F)c1ccc(Cl)cc12,inactive,inactive,,
O=C(NC1(c2ccccc2)CC1)c1c(CN2CCC(N3CCCCC3)CC2)c(-c2cccc(C(F)(F)F)c2)nc2cc(Br)ccc12,inactive,inactive,,
O=c1[nH]c([C@@H]2CCCN2)nc2c1oc1ccc(Cl)cc12,inactive,inactive,,
COc1cc2nc(N3CCN(C(=O)c4ccco4)C4CCCCC43)nc(N)c2cc1OC (centres undefined),inactive,inactive,,
COC(=O)CC1OC(C)C2=C(O)c3c(O)cccc3C(=O)C23OC13 (centres undefined),inactive,inactive,,
Cc1nc(NC(=O)N2CCCC2C(N)=O)sc1-c1ccnc(C(C)(C)C(F)(F)F)c1 (centres undefined),inactive,inactive,,
N#Cc1cc(CN2CCC(Nc3ncnc4sc(Cl)cc34)CC2)ccc1F,inactive,inactive,,
COC(=O)c1ccc2c(c1)[nH]c1ncnc(NCCCN3CCCCC3)c12,inactive,inactive,,
CS(=O)(=O)Nc1ccc2oc3c(OC(F)F)ccc(C(=O)Nc4c(Cl)cncc4Cl)c3c2c1,inactive,inactive,,
CCOC(=O)c1csc(Nc2ccc(Cl)cc2)n1,inactive,inactive,,
CNC(=O)c1ccc2c(c1)CCO[C@H]2CCN1CCN(c2ccc(OC)cc2)CC1,inactive,inactive,,
CCCc1cc(C)[nH]c(=O)c1CNC(=O)c1cc(-c2ccc(N3CCN(C(C)C)CC3)nc2)cc2c1cnn2C(C)C,inactive,inactive,,
Fc1ccc(-c2nc(C3CCNCC3)sc2-c2ccnc(NC3CC3)n2)cc1,inactive,inactive,,
Nc1ncnc2c1c(-c1ccc(Cl)cc1)nn2-c1cccc(-c2cnnn2Cc2cccc(-c3ccccc3)c2)c1,inactive,inactive,,
CC(C)(O)c1ccn2c(-c3ccc(F)c(-c4ccc(F)cc4C#N)c3)cnc2c1F,inactive,inactive,,
COc1cccc(OCCCN)c1-c1cc(Nc2cnc(C#N)cn2)n[nH]1,inactive,inactive,,
COc1ccc(Oc2c(Cl)cnn(-c3cc(C)cc(C)c3)c2=O)cc1,inactive,inactive,,
COC1CC(=O)C23C(=O)NC(Cc4c[nH]c5ccccc45)C2C(C)C2(C)OC2C3/C=C/CC(C)CC1O (centres undefined),inactive,inactive,,

Compound,Potency [1],Potency [2],"activity change, negative = inhibition [1]","activity change, negative = inhibition [2]"
COC1=CC(=O)C[C@@H](C)[C@@]12Oc1c(Cl)c(OC)cc(OC)c1C2=O,inactive,inactive,,
COc1ccc(NC(=O)c2ccc(C(=N)N(C)C)cc2)c(C(=O)Nc2ccc(Cl)cn2)c1,inactive,inactive,,
COc1ccc(C2(CNC(=O)c3ccc(NC(=O)c4ccco4)cc3)CCOCC2)cc1,inactive,inactive,,
CCCCOC(=O)NS(=O)(=O)c1sc(CC(C)C)cc1-c1ccc(Cn2ccnc2)cc1,31.6 µM (active),inactive,,
C=C1CO[C@@]2(O[C@H]3CC4C5CC=C6C[C@@H](O)C[C@@H](O[C@@H]7OC[C@H](O)[C@H](O[C@@H]8OC[C@@H](O)[C@H](O)[C@H]8O)[C@H]7O[C@@H]7O[C@@H](C)[C@H](OC(C)=O)[C@@H](OC(C)=O)[C@H]7OC(C)=O)[C@]6(C)C5CC[C@]4(C)[C@@H]3[C@@H]2C)[C@@H](O)[C@H]1OC1OC(C)C(O)C(O)C1O (some centres undefined),,,-10.8% [at 19.1 µM],5.43% [at 10.7 µM]
C=C(COC(=O)C(O)C(O)CN)C12OC1C1(C)C(=CC2=O)C(O)C(O)CC1C (centres undefined),inactive,inactive,,
CN1CCN(C(=O)CN[C@@H]2C[C@H]2c2ccc(OCc3ccccc3)cc2)CC1,inactive,inactive,,
COc1cc(C#N)ccc1S(=O)(=O)Nc1ccc2c(c1)cc(C)c(=O)n2C,inactive,inactive,,
COC(=O)C(Cc1ccc(OCCn2c(=O)sc3cc(C(=O)c4ccccc4)ccc32)cc1)C(=O)OC,inactive,inactive,,
C=C1C(=O)O[C@@H]2C(OC(=O)/C(C)=C\C)/C(C)=C\C(=O)/C=C(\C)C[C@H](O)[C@@H]12 (some centres undefined),inactive,inactive,,
O=C(c1cc(Cc2n[nH]c(=O)c3ccccc23)ccc1F)N1CCCNCC1,inactive,inactive,,
Cc1cccc(CC(=O)N2CCc3c2ccc(-c2cn(C)c4ncnc(N)c24)c3F)n1,inactive,inactive,,
O=C(NCC1CCN(Cc2cccc(Cl)c2)CC1)[C@@H]1CCCN(c2ncnc3c2nc2n3CCCC2)C1,inactive,inactive,,
C=C1CC[C@@H]2[C@](C)(CO)[C@H](O)CC[C@@]2(C)[C@@H]1CC(=O)C1=CCOC1=O,inactive,inactive,,
C=C[C@@]1(C)C=C2C(=O)C(O)=C3[C@](C)(C(=O)O)CC[C@@H]4C[C@]34[C@]2(O)C(=O)C1,inactive,inactive,,
Cn1cc(-c2ccc(F)c(C(F)(F)F)c2)nc1C1CCN(c2ncnc3[nH]ncc23)CC1,inactive,inactive,,
CCC(=O)N1CCOc2c(cc(-c3ccc(OC)c(OC)c3)cc2OC[C@H]2CCCN(C)C2)C1,inactive,inactive,,
COc1cc(C[C@H]2C(=O)OC[C@@H]2Cc2ccc(OC)c(OC)c2)ccc1O,inactive,inactive,,
Cc1cnc(-c2ccccc2C(C)C)nc1NCc1ccc(-n2ccnn2)cc1,inactive,inactive,,
O=C(Nc1ccccc1C(=O)NC1CCCCNC1=O)c1cc2ccccc2s1 (centres undefined),31.6 µM (active),inactive,,
NS(=O)(=O)c1ccc(NC(=O)Nc2ccc(F)cc2)cc1,inactive,inactive,,
CCc1c[nH]c2ncnc(N3CC[C@](N)(CNC(=O)c4ccc(F)cc4F)C3)c12,inactive,inactive,,
C[C@@H]1O[C@@H](O[C@H]2[C@H](O[C@H]3CC[C@@]4(C)C(CC[C@]5(C)C4C=C[C@]46OC[C@@]7(CCC(C)(C)C[C@H]74)[C@@H](O[C@@H]4O[C@@H](C)[C@H](O)[C@@H](O)[C@H]4O)C[C@]65C)[C@]3(C)CO)O[C@H](CO)[C@@H](O)[C@@H]2O[C@@H]2O[C@H](CO)[C@@H](O)[C@H](O)[C@H]2O)[C@H](O)[C@H](O)[C@H]1O (some centres undefined),inactive,inactive,,
CCC(C)CNCC(=O)N1CCC2SC=CC2C1COc1cccc(C)c1 (centres undefined),inactive,inactive,,

Compound,Potency [1],Potency [2],"activity change, negative = inhibition [1]","activity change, negative = inhibition [2]"
COc1cc(/C=N\NC(=O)c2ccc3c(c2)OCO3)ccc1OCc1ccccc1,inactive,inactive,,
Cc1noc(C)c1-c1cc(O)cc(C(O)c2ccccc2)c1 (centres undefined),inactive,inactive,,
CC(=O)OC(C)(C)/C=C/C(=O)[C@](C)(O)[C@H]1C(O)C[C@@]2(C)[C@@H]3CC=C4[C@@H](C=C(O[C@@H]5O[C@H](CO)[C@@H](O)[C@H](O)[C@H]5O)C(=O)C4(C)C)[C@]3(C)C(=O)C[C@]12C (some centres undefined),inactive,inactive,,
C[C@@H](NC(=O)C(=O)c1c[nH]c2ccc([N+](=O)[O-])cc12)c1ccccc1,inactive,inactive,,
O=C(CCl)Nc1cccc(NC2=NS(=O)(=O)c3ccccc32)c1,inactive,inactive,,
CC(=O)NC(C)c1cnc(-c2cnc(Oc3ccc(OC(C)C)cc3)s2)s1 (centres undefined),inactive,inactive,,
CC(=O)OC1C(=O)C2C3OCC4=C3[C@@](C)(CC[C@@H]4O)CC[C@]2(C)[C@H]1C(C)C (some centres undefined),inactive,inactive,,
C=C1C(=O)OC2CC(C)C(CCC(C)=O)=CCC12 (centres undefined),inactive,inactive,,
COc1ccc(CCCN2CCC(COC(c3ccccc3)c3ccccc3)CC2)cc1,inactive,inactive,,
N#Cc1cc(-c2ccnc(Nc3ccc(N4CCOCC4)cc3)n2)ccc1OC1CCOCC1,inactive,inactive,,
Nc1cccc(CNC(=O)c2ccc(Oc3ccc(OCc4cccc(F)c4)cc3)nc2)c1,inactive,inactive,,
CN(C)[C@@H]1CCc2[nH]c3ccc(NC(=O)c4ccc(F)cc4)cc3c2C1,inactive,inactive,,
C=C1C(=O)OC2C(OC(=O)C=C(C)C)C(C)=C3C(=O)C=C(C)C3C(O)C12 (centres undefined),inactive,inactive,,
C=C1CC[C@@H](O)[C@]2(C)C[C@H]3OC(=O)C(=C)[C@H]3CC12 (some centres undefined),inactive,inactive,,
Nc1nc2c(c(N3CC[C@@H](N)C3)n1)CCCc1ccccc1-2,inactive,inactive,,
C=C1C(=O)O[C@@H]2C[C@H](C)[C@@H]3CC(=O)[C@H](O)[C@@]3(C)C[C@H]12,inactive,inactive,,
CC(C)CCNC(=O)[C@H](CC(C)C)NC(=O)[C@H]1O[C@@H]1C(=O)O,inactive,inactive,,
CO[C@H]1C[C@@H]2CC[C@@H](C)[C@@](O)(O2)C(=O)C(=O)N2CCCC[C@H]2C(=O)O[C@H]([C@@H](C)C[C@@H]2CC[C@@H](O)[C@H](OC)C2)CC(=O)[C@H](C)/C=C(\C)[C@@H](O)[C@@H](OC)C(=O)[C@H](C)C[C@H](C)/C=C/C=C/C=C/1C,inactive,inactive,,
CC(=O)c1ccc2c(c1)[C@H](NC(=O)c1ccc(F)c(Cl)c1)[C@H](O)C(C)(C)O2,inactive,inactive,,
CC(C)(CO)c1cc2cc(NC(=O)C3(c4ccc5c(c4)OC(F)(F)O5)CC3)c(F)cc2n1CC(O)CO (centres undefined),inactive,inactive,,
CCOC(=O)C1(CCOc2ccccc2)CCN(Cc2ccc(O)c(Cl)c2)CC1,inactive,inactive,,
C1=C/COCc2cc(ccc2OCCN2CCCC2)Nc2nccc(n2)-c2cccc(c2)COC/1,inactive,inactive,,
CCCCc1c(-c2ccc(OC)cc2)[nH]c2nccnc12,inactive,inactive,,
COc1ccc2[nH]c(=O)c3c(c2c1)OC(C)(C)C=C3,inactive,inactive,,

# Reference: PubChem BioAssay (NCATS)
